Only some compounds are listed: those with a hit (about 8% of all), similar ones and a draw of the others.
SW480 rerep = induces DNA re-replication in SW480 colon adenocarcinoma cells | Potency, µM (doses to about 46.1 µM), actives largely listed as activators | 340,000 tested, 1.8% active | SW480 DNA re-replication, Hoechst DNA content imaging, 48 h; also: nearly all actives have a fitted effect of over 55% in size
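Cells (250 per well) received 23 nL compound or DMSO by pin tool and were kept 48 hr at 37 C, 5% CO2. Nuclei were then stained with Hoechst for 40 min and scanned for DNA content.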
KB-V1 MDR tox = kills drug-selected multidrug resistant KB-V1 cells | 400,000 tested, 3.4% active | KB-V1 MDR cells viability, CellTiter-Glo, 72 h | Potency, µM (titrated, usually from 46.1 µM), actives largely listed as cytotoxic; also: nearly all actives have a fitted effect of over 60% in size
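Following 72 h at 37 degrees C with compound, KB-V1 cell viability was read by CellTiter-Glo luminescence, medium being phenol-red-free DMEM plus 10% FBS; concentration-response parameters came from normalized, curve-fitted qHTS data.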
HT1080 IDH1KD tx = kills HT-1080 cells with IDH1 knockdown; HT-1080 IDH1 knockdown viability, ATP luminescence, 48 h; Potency, µM (doses to about 46.1 µM), most hits filed as cytotoxic; 360,000 tested, 2% active; AID 686971
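Using the IDH1-knockdown HT-1080 line run in the same batch and compound series as the NT line, viability after 48 h at 37 °C was determined by CellTiter-Glo luminescence and expressed as % activity.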
HT1080-NT tox = kills 2HG-producing HT-1080-NT fibrosarcoma cells; HT-1080-NT fibrosarcoma viability, CellTiter-Glo ATP luminescence, 48 h; Potency, µM (titrated, usually from 46.1 µM), usual class: cytotoxic; 360,000 tested, 1.6% active; AID 686970;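 also: NT is the 2HG producing partner of a matched IDH1 knockdown line; nearly all actives have a fitted effect of over 55% in size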
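Compounds were tested in concentration-response format on HT-1080-NT cells for 48 hours at 37 degrees C. Cell viability came from CellTiter-Glo luminescence; curves were classified by r2, response magnitude and activity.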
KB-3-1 cytotox = kills parental KB-3-1 adenocarcinoma cells; KB-3-1 viability, CellTiter-Glo ATP luminescence, 72 h; Potency, µM (titrated, usually from 46.1 µM), most hits filed as cytotoxic; 400,000 tested, 1.4% active; AID 1347075; also: nearly all actives have a fitted effect of over 60% in size
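KB-3-1 cells, DMEM (no phenol red) + 10% FBS; compound by pin transfer, 72 h, 37 °C. Readout: CellTiter-Glo luminescence after 10 min. Data normalized, curve-fitted.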
MCF10A rerep = induces DNA re-replication in MCF 10a normal breast cells | MCF 10A DNA re-replication, Hoechst nuclear intensity, 48 h | 350,000 tested, 2.9% active | Potency, µM (highest dose often 46.1 µM), usual class: activators; also: nearly all actives have a fitted effect of over 50% in size
Numbers stand for hits; i = inactive; ? = inconclusive; nt = not tested or not shown; [ ] = another dose, or the depositor's remark. Calls follow the shape of the dose curve; as a rule, active = well fitted curve in the direction sought with a large enough effect; inconclusive = small, poorly fitted or top-dose-only effect, or another doubt; inactive = no such curve, though single readings can be large; an effect the other way counts as inactive or inconclusive.

SMILES	SW480 rerep	KB-V1 MDR tox	HT1080 IDH1KD tx	HT1080-NT tox	KB-3-1 cytotox	MCF10A rerep
CCOC(=O)C1=C(CN2CCN(c3ccccc3)CC2)NC(=O)NC1c1ccc(C)cc1 (stereo not given)	nt	i	nt	nt	i	nt
CCCCn1c(NS(=O)(=O)c2ccccc2)c(S(=O)(=O)c2ccc(C)cc2)c2nc3ccccc3nc21	13µM	?	i	i	12µM	?
COc1cccc(C(=O)Nc2cccc(OCc3cc(=O)n4cc(C)ccc4n3)c2)c1	nt	i	nt	nt	i	nt
CC(=O)c1ccc(-n2c(=O)[nH]c(=O)c3c(N)c(C(=O)c4ccc(Cl)cc4)sc32)cc1	18.4µM	i	23.1µM	20.6µM	i	?
Cc1ccc2oc(-c3ccc(C)c(NC(=O)COc4ccc(Cl)cc4)c3)nc2c1	nt	i	nt	nt	i	nt
O=C(/C=C/Nc1ccc(Oc2ccccc2Cl)cc1)c1ccco1	?	?	?	?	20.6µM	?
CC1CCC2C(=O)N(c3ccc(Cc4ccncc4)cc3)C(=O)C2C1 (stereo not given)	?	10.3µM	?	?	4.61µM	i
CCOc1ccc(CCNC(=O)c2nnc(Cc3ccc(Cl)cc3Cl)o2)cc1OCC	nt	i	nt	nt	i	nt
CC1=C(c2ccc(C)cc2)S(=O)(=O)NC1=NCCCN1CCN(c2ccccc2F)CC1	nt	i	nt	nt	i	nt
Cc1ccc(-n2ncc(C(=O)NCCN3CCCC3)c2C2CCN(C(=O)OC(C)(C)C)CC2)cc1C	nt	i	nt	nt	i	nt
C=CCn1c(=S)[nH]c2nc3c(cc2c1=O)CCCC3	i	i	8.91µM	8.91µM	?	?
Cc1c(C)c2cccnc2c2ncccc12	?	?	5.2µM	10µM	6.5µM	?
COc1ccc(C(=O)Nc2nnc(S(=O)(=O)N3CCCc4ccccc43)s2)cc1	nt	i	nt	nt	i	nt
CCOc1ccccc1NC(=O)c1cccc(NC(=O)c2ccco2)c1	7.31µM	?	2.31µM	?	2.59µM	6.51µM
CC(C)Oc1ccc(C(=O)Nc2c(C(=O)Nc3cccc(F)c3)oc3ccccc23)cc1	nt	i	nt	nt	i	nt
CC(C)CCC(CCN1CCOCC1)c1ccc2c(c1)OCO2 (stereo not given)	i	21µM	?	i	i	?
O=C1c2ccccc2C2=Nc3ccccc3SC(c3cccc(F)c3)C12 (stereo not given)	?	16.4µM	?	?	20.6µM	11.6µM
COc1ccc(CN(Cc2ccccc2)C(=O)c2ccco2)cc1COc1ccc(NC(C)=O)cc1	nt	nt	i	i	nt	nt
O=C(COc1ccccc1)NCC(=O)Nc1cccc2ccccc12	i	18µM	i	i	?	i
CCOC(=O)/C=c1/s/c(=C/c2ccc3cc(OC)ccc3c2)c(=O)n1CC(=O)NCC1CCCO1 (stereo not given)	3.7µM	i	i	i	?	?
COc1ccc(C(=O)N2CC(=O)Nc3ccc(F)cc3C2c2ccc(F)cc2)c(OC)c1 (stereo not given)	nt	i	nt	nt	i	nt
Fc1ccc(-c2cn3cc(Cc4ccc(Cl)cc4)sc3n2)cc1	nt	i	nt	nt	?	nt
O=C1N=C2SCCN2/C1=C\c1ccc(Cl)cc1	i	?	?	?	i	18µM
COc1ccc(OCCN2CCC(C(=O)NC(c3ccccc3)c3ccc4ccccc4n3)CC2)cc1 (stereo not given)	nt	i	?	?	?	nt
Cc1nn(CC(C)C)c(Cl)c1C(=O)N(c1ccc(Cl)cc1F)S(C)(=O)=O	i	?	i	?	i	21µM
SMILES	SW480 rerep	KB-V1 MDR tox	HT1080 IDH1KD tx	HT1080-NT tox	KB-3-1 cytotox	MCF10A rerep
CCc1ccc(S(=O)(=O)/N=C2/C=C(Sc3ncn[nH]3)C(=O)c3ccccc32)cc1	4.6µM	i	5.2µM	5.8µM	i	3.3µM
COc1ccccc1-c1cc(SC)c(C#N)c(=O)o1	18µM	i	i	i	i	7.3µM
Cc1cc(C(F)(F)F)c2c(N)c(C(=O)Nc3c(Cl)cccc3Cl)sc2n1	nt	i	nt	nt	i	nt
Cc1ccc(S(=O)(=O)N2CCOCC2)cc1NC(=O)CN1CCC(Cc2ccccc2)CC1	i	i	i	i	21µM	i
O=C1CC(N(CCc2ccccc2)C(=S)Nc2ccccc2)C(=O)N1c1ccc(Br)cc1 (stereo not given)	?	?	?	16µM	?	?
O=C(C[n+]1ccccc1Br)c1ccc(-c2ccccc2)cc1	nt	?	nt	nt	i	nt
CCc1ccc(-c2nc(C(N)=O)c3[nH]c(=O)n(-c4ccccc4OC)c3n2)cc1	9.2µM	i	?	?	i	?
Cc1ccc(NC(=O)C(NS(=O)(=O)c2ccc3c(c2)CCC(=O)N3)c2ccccc2)cc1C (stereo not given)	nt	i	nt	nt	i	nt
Clc1ccc(OCc2nc(-c3ccccn3)n[nH]2)cc1	?	4.61µM	10µM	?	?	?
Cc1ccc(CNC(=O)c2cccc(-n3cnc4cccnc43)c2)cc1	nt	i	nt	nt	i	nt
CCOc1cc(S(=O)(=O)N(Cc2ccccc2)Cc2ccccc2)c(OCC)cc1-n1cnnn1	i	3.66µM	i	i	i	i
O=C(OCc1cc(=O)n2nc(-c3cccs3)sc2n1)c1ccccc1Cl	nt	i	nt	nt	i	nt
COc1cccc2cc(S(=O)(=O)c3ccc(F)c(C)c3)c(=O)oc12	nt	i	nt	nt	i	nt
c1ccc(-c2ccc(C3=Nn4c(nnc4-c4cc(-c5ccccc5)n[nH]4)SC3)cc2)cc1	?	16µM	18µM	?	?	15µM
COCCN1CCc2nc(SCC(=O)Nc3ccc(C)c(Cl)c3)[nH]c(=O)c2C1	nt	?	nt	nt	i	nt
Cc1cc(C(=O)N/N=C/c2ccc(C)o2)c2ccccc2n1	5.8µM	?	?	3.3µM	1.3µM	1.8µM
COc1cccc(NC(=O)COC(=O)c2c3c(nc4ccccc24)CCC(C)C3)c1 (stereo not given)	?	2.91µM	?	i[9.24 µM]	?	10.3µM
COc1ccc(-c2n[nH]c3c2C(c2ccc(OC)c(OC)c2)N(c2ccccc2)C3=O)cc1 (stereo not given)	i	15µM	?	?	?	i
O=C(Nc1nnc(-c2ccc(F)cc2)o1)c1ccc(S(=O)(=O)N2CCOCC2)cc1	10.3µM	?	?	i	4.11µM	i
CCCCCCOC(=O)c1ccc(N)cc1	i	i	?	?	i	23µM
Cc1cc(Cl)ccc1NC(=O)CS(=O)(=O)c1cccc2nsnc12	nt	?	nt	nt	i	nt
Cc1ccc(/C=N/NC(=O)c2cc(-c3ccccc3)nc3ccccc23)o1	?	i	?	?	i	5.8µM
COc1cc(-c2cnc3c(NC=O)cc(-c4cccc(C(F)(F)F)c4)cn23)cc(OC)c1OC	nt	23µM	?	?	?	nt
CCOc1ccc(-c2cc(-c3nc(-c4cc(OC)c(OC)c(OC)c4)no3)[nH]n2)cc1Cl	nt	i	nt	nt	i	nt
CCOC(=O)Cc1c(C)nc2cc(-c3ccc(C(C)(C)C)cc3)[nH]n2c1=O	?	i	1.3µM	?	i	i
Cc1nc2sc(C(c3ccco3)N3CCN(c4ccccc4F)CC3)c(O)n2n1 (stereo not given)	i	i	i	i	i	18µM
CC(C)(C)NC(=O)C1CCN(c2nc3ccccc3nc2C(F)(F)F)CC1	nt	i	nt	nt	i	nt
Cc1noc(C)c1COC(=O)c1cc(=O)[nH]c2ccccc12	i	5.8µM	i	i	?	i
CCn1c(=O)cc(SCC(=O)N2CCN(c3ccccc3OC)CC2)c2ccccc21	i	8.2µM	?	i	i	i

Compound activity: PubChem BioAssay, National Center for Advancing Translational Sciences (NCATS)
